Reference: PubChem BioAssay (NCATS)
A number with no mark means an inactive call. Calls of active or inactive are those of the source. No rule for the calls is given here.

Test system: HIV-1 nucleocapsid protein NCp7 (binding to TG oligonucleotide)
Assay: HIV Nucleocapsid (AID 346);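 also: potency is for inhibitors that block NC binding and lower polarization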
Conditions: HIV-1 NC / fluorescein-TGTGTGTG probe, fluorescence polarization
In short: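 Inhibition of nucleocapsid binding to single-stranded 5'-TGTGTGTG probe (10 nM) was measured by fluorescence polarization after 1 hr at room temperature with 100 nM protein under high-salt, zinc-containing, reducing conditions.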
Potency is read from the fitted curve at half-maximal effect.

Row | SMILES | Potency
1 | Cc1noc(C)c1-c1ccc2ncnc(N3CCN(C)CC3)c2c1 | > 20 µM
2 | COc1ccccc1CNc1ncncc1-c1ccccc1Cl | > 20 µM
3 | COc1ccc(CNc2nc(-c3ccccc3CN(C)C)nc3ccccc23)c(OC)c1 | > 20 µM
4 | CN1CCN(c2cc(-c3ccc(N(C)C)cc3)ncn2)CC1 | > 20 µM
5 | O=c1c(-c2cc(F)cc(F)c2)nc2cnc(N3CCOCC3)nc2n1C[C@H]1CCCO1 | > 20 µM
6 | COc1cccc(Nc2ncc3nc(-c4cccs4)c(=O)n(-c4ccccc4)c3n2)c1 | 6.57 µM (active)
7 | O=C(Nc1ccccc1)N1CCC2(CC1)CCN(C(=O)c1ccco1)CC2 | > 20 µM
8 | COc1ccc(-n2c(=O)c(C)nc3cnc(N(C)C)nc32)cc1 | > 20 µM
9 | Cc1nc2cnc(Oc3cccc(Cl)c3)nc2n(Cc2ccc(F)cc2)c1=O | > 20 µM
10 | COc1ccc(-c2nc3cnc(N4CCN(C)CC4)nc3n(CCc3ccccc3)c2=O)cc1 | > 20 µM
11 | Cc1cccc(CNc2ncnc3ccc(-c4c(C)noc4C)cc23)c1 | > 20 µM
12 | COc1ccccc1CN1CC2(CCN(S(C)(=O)=O)CC2)C1 | > 20 µM
13 | N#Cc1ccccc1-c1ccc2ncnc(NCCN3CCOCC3)c2c1 | > 20 µM
14 | CNc1nc(-c2ccccc2C(F)(F)F)nc2ccccc12 | > 20 µM
15 | COCC(=O)N1CCC2(CCCN(c3ccncc3)C2)CC1 | > 20 µM
